The results in this text go back to article PMC3218832.

Some targets named below: RELARELA (p65 homodimer) (Homo sapiens, UniProt Q04206 1-307); p50p50 homodimer (Homo sapiens, UniProt P19838 7-356); RELB subunit;p50 subunit (Homo sapiens;Homo sapiens, UniProt Q01201;P19838 120-401;7-356).
Common to all, as to test: protein binding microarray; high values mean tight binding
Conditions in all cases: dsDNA, one strand shown

Another assay concerns the target T1, p52p52 homodimer (Homo sapiens, UniProt Q00653 4-332).
T1 sequence: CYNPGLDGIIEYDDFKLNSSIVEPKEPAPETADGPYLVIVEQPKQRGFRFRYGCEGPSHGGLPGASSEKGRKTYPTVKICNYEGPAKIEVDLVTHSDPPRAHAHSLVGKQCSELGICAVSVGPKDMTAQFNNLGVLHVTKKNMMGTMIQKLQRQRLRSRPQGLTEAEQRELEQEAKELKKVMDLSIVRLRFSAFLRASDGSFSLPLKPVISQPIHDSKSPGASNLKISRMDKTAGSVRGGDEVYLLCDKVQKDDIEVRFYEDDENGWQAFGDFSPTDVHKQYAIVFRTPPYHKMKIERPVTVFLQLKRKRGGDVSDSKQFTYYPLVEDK

Assay [1] addresses RELA (p65) subunit of heterodimer;p50 subunit (Homo sapiens;Homo sapiens, UniProt Q04206;P19838 1-307;7-356).
The target of assay [2] is RELA (p65) subunit of heterodimer;p52 subunit (Homo sapiens;Homo sapiens, UniProt Q04206;Q00653 1-307;4-332).
A further assay deals with T2, RELB subunit;p52 subunit (Homo sapiens;Homo sapiens, UniProt Q01201;Q00653 120-401;4-332).
T2 sequence 1: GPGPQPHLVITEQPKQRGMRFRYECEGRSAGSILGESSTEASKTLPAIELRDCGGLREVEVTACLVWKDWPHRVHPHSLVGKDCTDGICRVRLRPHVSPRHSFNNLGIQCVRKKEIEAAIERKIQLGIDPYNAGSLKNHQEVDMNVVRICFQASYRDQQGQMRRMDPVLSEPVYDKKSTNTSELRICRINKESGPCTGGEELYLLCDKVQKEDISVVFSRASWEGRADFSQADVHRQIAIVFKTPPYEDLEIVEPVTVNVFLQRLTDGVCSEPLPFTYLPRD
T2 sequence 2: T1 sequence

The target in assay [3] is C-Rel subunit;p50 subunit (Homo sapiens;Homo sapiens, UniProt Q04864;P19838 1-285;7-356).
In assay [4] the target is T3, C-Rel subunit;p52 subunit (Homo sapiens;Homo sapiens, UniProt Q04864;Q00653 1-285;4-332).
T3 sequence 1: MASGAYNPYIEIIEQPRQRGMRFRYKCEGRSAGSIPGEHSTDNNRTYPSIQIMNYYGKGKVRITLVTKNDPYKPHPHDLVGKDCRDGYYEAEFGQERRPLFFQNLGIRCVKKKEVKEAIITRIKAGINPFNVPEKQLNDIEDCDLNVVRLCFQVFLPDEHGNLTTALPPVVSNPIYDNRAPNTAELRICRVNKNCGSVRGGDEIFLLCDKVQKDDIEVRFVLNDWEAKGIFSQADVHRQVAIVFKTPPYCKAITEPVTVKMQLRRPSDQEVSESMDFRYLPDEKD
T3 sequence 2: T1 sequence

Chain of p50p50 homodimer (P19838 7-356): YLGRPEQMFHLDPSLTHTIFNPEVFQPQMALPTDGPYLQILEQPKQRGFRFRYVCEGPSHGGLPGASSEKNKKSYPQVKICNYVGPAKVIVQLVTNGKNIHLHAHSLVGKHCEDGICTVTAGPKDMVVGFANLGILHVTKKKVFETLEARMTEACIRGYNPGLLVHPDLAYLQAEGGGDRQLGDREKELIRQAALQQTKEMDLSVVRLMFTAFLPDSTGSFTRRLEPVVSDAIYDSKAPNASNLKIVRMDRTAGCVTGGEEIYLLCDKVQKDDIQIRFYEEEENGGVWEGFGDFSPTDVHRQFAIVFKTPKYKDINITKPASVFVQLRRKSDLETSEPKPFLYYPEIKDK
Chain of RELARELA (p65 homodimer) (Q04206 1-307): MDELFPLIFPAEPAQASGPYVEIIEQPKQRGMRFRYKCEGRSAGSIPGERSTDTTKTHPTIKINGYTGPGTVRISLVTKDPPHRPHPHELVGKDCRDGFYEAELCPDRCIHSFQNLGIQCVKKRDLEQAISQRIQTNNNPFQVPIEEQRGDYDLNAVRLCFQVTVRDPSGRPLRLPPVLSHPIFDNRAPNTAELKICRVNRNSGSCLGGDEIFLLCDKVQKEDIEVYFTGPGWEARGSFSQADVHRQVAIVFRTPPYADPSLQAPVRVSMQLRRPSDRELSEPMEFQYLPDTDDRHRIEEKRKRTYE
Chain of RELA (p65) subunit of heterodimer;p50 subunit (Q04206 1-307, chain 1 of 2): as the sequence (Q04206 1-307) above
Chain of RELA (p65) subunit of heterodimer;p50 subunit (P19838 7-356, chain 2 of 2): as the sequence (P19838 7-356) above

Regarding AAGGGTTTCCC, the binding signal with RELARELA (p65 homodimer) was determined as 2.18 z-score; with p50p50 homodimer it was 0.668 z-score; with p52p52 homodimer it was 1.31 z-score; in [1], 1.15 z-score; in assay [2], 1.43 z-score; with RELB subunit;p50 subunit, 0.696 z-score. For the same sequence, the binding signal in the assay with RELB subunit;p52 subunit was found to be 1.17 z-score; in assay [3] it was 1.07 z-score; in assay [4], 1.57 z-score.
For GAAATTGCCCT, the binding signal with RELARELA (p65 homodimer) was 0.612 z-score; with p50p50 homodimer, -0.312 z-score; with p52p52 homodimer, -0.333 z-score; in assay [1], 0.0283 z-score; in assay [2], -0.203 z-score; with RELB subunit;p50 subunit, -0.547 z-score. The binding signal was -0.476 z-score with RELB subunit;p52 subunit, 0.175 z-score in [3] and -0.0915 z-score in [4].
AAAGTGGTCCC: the binding signal in the assay with RELARELA (p65 homodimer) was -0.237 z-score; with p50p50 homodimer, 0.456 z-score; with p52p52 homodimer it was 0.16 z-score; in assay [1] it was -0.319 z-score; in assay [2], -0.267 z-score; in the assay with RELB subunit;p50 subunit, 0.24 z-score. Further, the binding signal in the assay with RELB subunit;p52 subunit is -0.0596 z-score; in assay [3], -0.25 z-score; in assay [4] it was -0.422 z-score.
For the sequence CGGGAACTCCT, the binding signal is 1.67 z-score with RELARELA (p65 homodimer); 0.314 z-score with p50p50 homodimer; 0.181 z-score in the assay with p52p52 homodimer; 0.357 z-score in [1]; 0.17 z-score in assay [2]; -0.0239 z-score in the assay with RELB subunit;p50 subunit. Moreover, the binding signal was 0.0296 z-score in the assay with RELB subunit;p52 subunit, 0.188 z-score in [3] and 0.424 z-score in assay [4].
For GAGAGATTCCC, the binding signal in the assay with RELARELA (p65 homodimer) came to 1.47 z-score; in the assay with p50p50 homodimer, 0.649 z-score; with p52p52 homodimer it was 0.325 z-score; in assay [1], 0.844 z-score; in assay [2] it was 0.545 z-score; with RELB subunit;p50 subunit it was 0.433 z-score. For the same sequence, the binding signal was determined as 0.292 z-score in the assay with RELB subunit;p52 subunit, 0.909 z-score in assay [3] and 0.551 z-score in [4].
As to GAGAGTATCCC, the binding signal in the assay with RELARELA (p65 homodimer) is -0.187 z-score; in the assay with p50p50 homodimer, -0.91 z-score; in the assay with p52p52 homodimer, -0.43 z-score; in [1], -0.602 z-score; in assay [2], -0.673 z-score; in the assay with RELB subunit;p50 subunit, -0.546 z-score. Further, the binding signal in the assay with RELB subunit;p52 subunit is -0.687 z-score; in assay [3], -0.656 z-score; in assay [4], -0.641 z-score.
On to AGAATGACCCC, for which the binding signal was -0.278 z-score in the assay with RELARELA (p65 homodimer); -0.204 z-score in the assay with p50p50 homodimer; -0.112 z-score in the assay with p52p52 homodimer; -0.177 z-score in assay [1]; -0.287 z-score in [2]; -0.428 z-score with RELB subunit;p50 subunit. Further, the binding signal with RELB subunit;p52 subunit is -0.388 z-score; in assay [3], -0.442 z-score; in assay [4], -0.311 z-score.
CGAGTTGCCCC: the binding signal was 0.677 z-score in the assay with RELARELA (p65 homodimer); 0.0517 z-score with p50p50 homodimer; -0.0293 z-score with p52p52 homodimer; 0.542 z-score in assay [1]; 0.31 z-score in [2]; 0.428 z-score with RELB subunit;p50 subunit. In addition, the binding signal is 0.407 z-score in the assay with RELB subunit;p52 subunit, 0.855 z-score in [3] and 0.564 z-score in [4].
For CAAGGTTCCCC, the binding signal was determined as 0.544 z-score in the assay with RELARELA (p65 homodimer); 1.15 z-score with p50p50 homodimer; 1.29 z-score with p52p52 homodimer; 1.68 z-score in assay [1]; 1.31 z-score in assay [2]; 1.5 z-score with RELB subunit;p50 subunit. Also, the figures for the binding signal (with RELB subunit;p52 subunit; in [3]; in assay [4]) were 1.58 z-score, 1.36 z-score and 1.06 z-score, respectively.
For GAGGAGCTCCT, the binding signal was -0.566 z-score with RELARELA (p65 homodimer); -1.81 z-score with p50p50 homodimer; -0.78 z-score with p52p52 homodimer; -1.13 z-score in assay [1]; -0.927 z-score in assay [2]; -1.05 z-score with RELB subunit;p50 subunit. Further, the binding signal with RELB subunit;p52 subunit was -1.06 z-score; in assay [3] it was -1.73 z-score; in [4], -0.927 z-score.
In the case of GGAGTCTCCCC, the binding signal with RELARELA (p65 homodimer) worked out at 1.17 z-score; with p50p50 homodimer it was 0.531 z-score; with p52p52 homodimer it was 0.409 z-score; in [1] it was 1.27 z-score; in assay [2], 0.997 z-score; with RELB subunit;p50 subunit, 0.547 z-score. In addition, the results for the binding signal (in the assay with RELB subunit;p52 subunit; in assay [3]; in [4]) were 0.514 z-score, 0.822 z-score and 0.954 z-score, respectively.
With AGGGTGCCCCT, the binding signal with RELARELA (p65 homodimer) was -0.552 z-score; with p50p50 homodimer it was 0.473 z-score; with p52p52 homodimer it was 0.342 z-score; in assay [1] it was 0.511 z-score; in assay [2], 0.658 z-score; with RELB subunit;p50 subunit it was 0.571 z-score. Further, the figures for the binding signal (with RELB subunit;p52 subunit; in assay [3]; in [4]) were 1.16 z-score, 0.426 z-score and 0.644 z-score, respectively.
Consider AGGTAGGCCCT, for which the binding signal in the assay with RELARELA (p65 homodimer) was -0.932 z-score; in the assay with p50p50 homodimer it was -0.756 z-score; in the assay with p52p52 homodimer, -0.535 z-score; in [1], -0.978 z-score; in [2], -0.63 z-score; in the assay with RELB subunit;p50 subunit, -0.647 z-score. Moreover, the binding signal with RELB subunit;p52 subunit is -0.561 z-score; in [3], -1.13 z-score; in assay [4], -0.598 z-score.
As to CGATACCTCCC, the binding signal with RELARELA (p65 homodimer) was -0.139 z-score; with p50p50 homodimer, -0.527 z-score; with p52p52 homodimer it was -0.392 z-score; in [1], -0.477 z-score; in [2] it was -0.641 z-score; with RELB subunit;p50 subunit, -0.466 z-score. The binding signal with RELB subunit;p52 subunit is -0.506 z-score; in assay [3], -0.897 z-score; in [4], -0.543 z-score.
Take CGGTGAGCCCC: the binding signal with RELARELA (p65 homodimer) is -0.508 z-score; with p50p50 homodimer, 0.0715 z-score; with p52p52 homodimer, -0.0385 z-score; in [1] it was -0.0467 z-score; in assay [2], 0.0767 z-score; in the assay with RELB subunit;p50 subunit, -0.0666 z-score. Further, the binding signal was 0.236 z-score with RELB subunit;p52 subunit, 0.3 z-score in [3] and 0.314 z-score in assay [4].
